ChEMBL document CHEMBL1157539, “Thousands of chemical starting points for antimalarial lead identification” (Nature, 2010)

System: Plasmodium falciparum
Assay: GSK_TCMDC: Inhibition of Plasmodium falciparum 3D7 in whole red blood cells, using parasite LDH activity as an index of growth. Test compounds present at 2uM
Type: functional

With CCCCCn1c(Sc2ccc(C#N)c([N+](=O)[O-])c2)nnc1-c1ccccc1 as the compound, how does the Inhibition read?
The Inhibition was 93%.

How did the Inhibition turn out when Cc1ccc(C)c(NC(=O)NCCNc2ccnc(Nc3ccc(F)cc3)n2)c1 was run?
Its Inhibition is 97%.

Cc1ccccc1C1CCN(c2ccc(NC(=O)c3ccc(Cl)nc3)cc2)CC1.O=C(O)C(F)(F)F was tested. Which Inhibition did it give?
The Inhibition was 92%.

With CN(C)C(CNC(=O)c1cc(-c2ccncc2)c(-c2cc3ccccc3[nH]2)o1)c1ccccc1.O=C(O)C(F)(F)F (stereo not drawn) as the compound, how does the Inhibition read?
Its Inhibition is 96%.

COc1cc(C(=O)Nc2ccc3nc(N4CCN(C)CC4)cc(C)c3c2)cc(OC)c1OC was tested. Which Inhibition did it give?
Its Inhibition is 100%.

For c1ccc(CNc2nc(NCCc3c[nH]cn3)nc(NCc3cccc4ccccc34)n2)cc1, which Inhibition is on record?
Its Inhibition is 91%.

Which Inhibition does the source give for CCN(CC)CCN(Cc1ccc(-c2ccc(C(F)(F)F)cc2)cc1)C(=O)Cn1c(CCc2cc(F)c(F)cc2F)nc(=O)c2ccccc21.O=C(O)C(O)C(O)C(=O)O here?
Its Inhibition is 99%.

How did the Inhibition turn out when CCOc1ccc(C(C)NC(=O)C2COc3ccccc3O2)cc1OCC (stereo not drawn) was run?
Its Inhibition is 100%.

With O=C(O)C(F)(F)F.c1ccc2[nH]c(-c3ccc(-c4ccc(CN5CCCCC5)cc4)cc3)nc2c1 as the compound, how does the Inhibition read?
The Inhibition was 99%.

For CCN(CC)CCNc1ccnc2ccc3ccccc3c12, which Inhibition is on record?
The Inhibition was 100%.

How did the Inhibition turn out when Cc1cc(N2Cc3ccccc3C2)nc(Nc2cccc(C#N)c2)n1 was run?
Its Inhibition is 100%.

CCN(CC)CCN(Cc1ccc(-c2ccc(C(F)(F)F)cc2)cc1)C(=O)Cn1c(CCc2ccc(F)c(F)c2)cc(=O)c2ccccc21.O=C(O)C(O)C(O)C(=O)O was tested. Which Inhibition did it give?
The Inhibition was 95%.

How did the Inhibition turn out when O=C(Nc1cccc(-c2ccc(-c3nc4cc(F)ccc4[nH]3)cc2)c1)c1csnn1 was run?
Its Inhibition is 94%.
